Several values for one entry are separate records, joined by “and”; a condition that tells them apart may be missing. Equal entries are not always repeated. Activity calls are given as the source filed them. Rule for the calls: active = hit-call score of the fitted dose curve at least 0.9, where 1 is the maximum; inactive = score below 0.9.
assay: CEETOX_H295R_ESTRONE: CeeTox H295R High-throughput Steroidogenesis Assay for Estrone (AID 2283441); conditions: actives raise or lower the signal;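 note: estrone secreted into medium measured by LC-MS/MS after dansyl derivatization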;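 for AC50: human adrenal H295R cells prestimulated with forskolin for two days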
Method: CEETOX_H295R is a cell-based, multiplexed-readout assay that uses H295R, a human adrenal gland cell line, with measurements taken at 48 hours after chemical dosing in a 96-well plate.CEETOX_H295R_ESTRONE is one of 23 assay component(s) measured or calculated from the CEETOX_H295R assay. It is designed to make measurements of hormone induction, a form of inducible reporter, as detected with absorbance signals by HPLC-MS-MS technology.Data from the assay component CEETOX_H295R_ESTRONE was analyzed into 1 assay endpoint. This assay endpoint, CEETOX_H295R_ESTRONE, was analyzed with bidirectional fitting relative to DMSO as the negative control and baseline of activity. Using a type of inducible reporter, gain or loss-of-signal activity using HPLC-MS-MS was used to understand synthesis of Estrone in H295R cell line at 48hr of chemical exposure. To generalize the intended target to other relatable targets, this assay endpoint is annotated to the steroid hormone intended target family, where the subfamily is estrogens.
Cell culture and media preparation procedures were conducted in accordance with OECD Test No. 456 guidelines, with minor modifications. H295R cells (ATCC CRL-2128) were expanded for 5 passages and frozen in batches in liquid nitrogen. Prior to the steroidogenesis assay, H295R cells were thawed and passed at least 4 times. The maximum passage was 10. […] After seeding cells into 96-well plates at 50-60% confluency, cells were allowed to adhere overnight. Prior to chemical testing, culture medium was replaced with 175 uL medium containing 10 uM forskolin to stimulate steroidogenesis for 48 hours. Following prestimulation, forskolin medium was replaced with medium containing test chemical solubilized in DMSO (ensuring a final concentration of 0.1% DMSO). Test chemicals were incubated for 48 hours, then the medium was removed and split into 2 vials containing approximately 75uL each, and stored at -80 C prior to hormone analysis. For steroid quantification, media samples were shipped to OpAns, LLC (Durham, NC) on dry ice, and samples were thawed to room temperature prior to liquid-liquid extraction. Steroid hormones were extracted from media samples using methyl tertbutyl ether (MTBE). An extra derivatization with dansyl chloride was included for estrogen (estrone and estradiol) detection only. Steroid hormones were separated by HPLC, eluted using a reverse phase C18 gradient with electrospray positive ionization, followed by quantification by tandem mass spectrometry (MS/MS). Data were acquired on a MassHunter Workstation Acquisition version B03.01 (Agilent Technologies, Inc.) and processed using MassHunter Quantitative Analysis for QQQ. Accuracy was determined for each hormone analyte from 3 standards to determine upper and lower limits of quantification (ULOQ and LLOQ, respectively) using a 7-point standard curve. Precision and accuracy of the extraction and quantification methods were calculated as the percent relative standard deviation (%RSD) of the spiked standards and percent spiked standard recovered, respectively. The goal was to achieve 100% accuracy (i.e., recover all spiked-in standard at quantification with minimal loss during run time) and good precision (i.e., have %RSD <15% to ensure reproducibility). Test medium was removed following chemical exposure, and cell viability was evaluated in the same wells by MTT. MTT procedures were as follows: after removal of test medium, 500 uL of 0.5 mg/ml of 3-[4,5-dimethylthiazol-2-y]2,5-diphenyltetrazoliumbromide solution was added to the cells. Following a 4-hour incubation at 37 C and 5% CO2 to allow formazan-crystal formation, the MTT solution was removed and blue formazan salt crystals were solubilized using 500uL anhydrous isopropanol with shaking for 20 minutes. Absorbance was read at 570 and 650nm using a Packard Fusion microplate reader. Background correction of absorbance units was used to determine percent change relative to controls. […] […]

SMILES | outcome | AC50
CCOP(=S)(NC(C)C)Oc1ccccc1C(=O)OC(C)C (centres undefined) | inactive | –
Cc1ccc(O)cc1C | inactive | –
c1ccc(OP(Oc2ccccc2)Oc2ccccc2)cc1 | inactive | –
Nc1ccc2ccccc2c1 | inactive | –
O=S(=O)(c1ccc(O)cc1)c1ccc(O)cc1 | inactive | –
CCOP(=S)(Oc1ccc([N+](=O)[O-])cc1)c1ccccc1 (centres undefined) | inactive | –
ClC(Cl)=C(c1ccc(Cl)cc1)c1ccccc1Cl | inactive | –
Nc1cc2c3c(c1)C(c1ccccc1)=N[C@@H](NC(=O)c1cccnc1)C(=O)N3CC2 | inactive | –
N#Cc1c(-c2ccc(Cl)cc2)[nH]c(C(F)(F)F)c1Br | inactive | –
CCNc1nc(Cl)nc(NC(C)(C)C)n1 | – | 1.51 µM (active)
CCOP(=S)(OCC)SCn1nnc2ccccc2c1=O | inactive | –
Oc1ccc(I)cc1 | inactive | –
CCCCOCCOP(=O)(OCCOCCCC)OCCOCCCC | inactive | –
O=S1(=O)OCC2C(CO1)C1(Cl)C(Cl)=C(Cl)C2(Cl)C1(Cl)Cl (centres undefined) | inactive | –
CCCCc1ccc(O)cc1 | – | 32.2 µM (active)
Cc1ccc(N)cc1N | inactive | –
CC(C)Nc1ccc(Nc2ccccc2)cc1 | inactive | –
CCC(C)(C)c1ccc(O)cc1 | inactive | –
c1ccc2c(c1)Nc1ccccc1S2 | – | 9.58 µM (active) and 17.3 µM (active) and 12 µM (active)
